# Test results: PubChem BioAssay AID1259418 (Broad Institute, 2018)
# Out of some 3,400 compounds screened, about 840 (25%) were called active. Inconclusive results (about 11%) are left out. Not all results are given here. Measured potencies and affinities stand elsewhere. Unmarked numbers belong to inactive results.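 How the source made its calls: active means fitted half-maximal concentration of signal decrease at or below twice the sample's top tested concentration; inconclusive means flat curve between -70 and -30 percent, or poor fit; inactive means flat within 30 percent, signal rise, or potency above limit.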
# Test: inhibitors of Toxoplasma growth in IFN-γ-primed HeLa – cell-based, ME49Luc, luciferase, 72 h, dose response (AID 1259418)
# Conditions: T. gondii ME49Luc in IFN-y HeLa, active compounds read low, -100% = high-dose IFN-γ control wells; at 19.5 µM unless noted
row,Compound,max activity
1,COc1cccc(CC(=O)Nc2ccc(-c3nc(-c4cc(C)ccc4C)co3)cc2)c1,-7.87%
2,CCC(C)Nc1nc(-c2ccc(Cl)cc2)nc2ccccc12 (stereo not given),-11.3% [at 10 µM]
3,CN1[C@@H]2c3ccc(/C=C/c4ccccc4)c(=O)n3C[C@H]1[C@H](CO)[C@H]2C(=O)NC1Cc2ccccc2C1,43.1% [at 5 µM]
4,CCCNC(=O)[C@H]1[C@H](CO)[C@H]2Cn3c(ccc(C4=CCCCC4)c3=O)[C@H]2N1Cc1ccccc1F,16.8% [at 10 µM]
5,O=C(CCn1cnc2cc(-c3noc(-c4cccc5[nH]ccc45)n3)ccc21)N1CCCC1,-15.6% [at 0.35 µM]
6,O=C(CCn1cnc2cc(-c3noc(CCc4c[nH]c5ccccc45)n3)ccc21)N1CCCC1,-14.5% [at 0.16 µM]
7,COc1ccc(NC(=O)Nc2ccc(-c3nc(-c4ccc(C)cc4)co3)cc2)cc1,43.2% [at 10 µM]
8,CC(C)NC(=O)N1CCC2(CC1)OCCN(CCO)c1ccccc12,20.9%
9,Cc1ccc(NC(=O)Nc2ccc(-c3nc(-c4ccccc4)co3)cc2)cc1,19.9% [at 0.16 µM]
10,N#Cc1ccc(-c2ccc3c(c2)[C@H]2[C@H](CCN2C(=O)C2CCCCC2)[C@@H](CO)N3)cc1,27.2% [at 10 µM]
11,COc1ccc(-c2nc(Cn3nnc(-c4nc(-c5ccc(Cl)cc5)no4)c3C)c(C)o2)cc1,6.38%
12,CCC(C(=O)N1CCC[C@@H]1C(=O)NCCc1csc(C)n1)c1ccccc1 (stereo not given in full),9.81% [at 0.35 µM]
13,COc1cc(-c2noc(-c3nnn(Cc4nc(-c5ccccc5)oc4C)c3C)n2)cc(OC)c1OC,6.25% [at 0.35 µM]
14,COc1ccc2c(c1)NC1(CCN(C(=O)c3ccc(C)c(F)c3)CC1)c1cccn1-2,5.27% [at 0.68 µM]
15,Cc1ccccc1Cn1cccc1CNS(=O)(=O)c1ccc2c(c1)CCC(=O)N2,13.6% [at 2.6 µM]
16,O=C(CCC1N=C2c3ccccc3N=C(SCc3cccc(Cl)c3)N2C1=O)NCc1ccco1 (stereo not given),24.8% [at 5 µM]
17,O=C(CC1N=C2c3ccccc3N=C(SCc3cccc(F)c3)N2C1=O)NCc1cccs1 (stereo not given),-23.9% [at 5 µM]
18,NC(=O)C1(N2CCCCC2)CCN(c2ncc(NC(=O)c3cccc(Cl)c3)cc2C(=O)O)CC1,5.69%
19,COc1ccc(-c2nc(N3CCc4ccccc43)c3ccccc3n2)cc1,-12.2% [at 0.35 µM]
20,CCS(=O)(=O)N1CCC(C(=O)NCCc2csc(-c3cccs3)n2)CC1,-17.6%

row,Compound,max activity
1,COc1ccc(-c2nc(Nc3ccc(F)cc3F)c3ccccc3n2)cc1,10.1%
2,Cc1ccc2c(c1C)-n1cccc1C1(CCN(C(=O)c3ccc(Br)cc3)CC1)N2,7.92% [at 0.16 µM]
3,COc1cc(C(=O)Nc2ccc(-c3nc(-c4ccc(C)cc4)co3)cc2)cc(OC)c1OC,54.9% [at 10 µM]
4,C[C@H]1CN([C@@H](C)CO)C(=O)c2cccc(NC(=O)c3ccc(-c4nccs4)cc3)c2O[C@@H]1CN(C)C(=O)Nc1ccc(C(F)(F)F)cc1,30.7% [at 5 µM]
5,C[C@@H]1CN([C@@H](C)CO)C(=O)c2cccc(NC(=O)NC3CCCCC3)c2O[C@H]1CN(C)Cc1ccc(C(F)(F)F)cc1,7.51%
6,CCCN(CCC)c1nc(-c2ccc(Cl)cc2)nc2ccccc12,25.7%
7,COc1ccc(-c2nc(Cn3nnc(-c4nc(-c5cccc(F)c5)no4)c3C)c(C)o2)cc1,5.24% [at 10 µM]
8,CCOc1ccccc1NC(=O)Nc1ccc(-c2nc(-c3ccc(C)cc3)co2)cc1,-10.4%
9,O=C(CC1CC1)N[C@H]1CN(C(=O)c2ccoc2)C[C@@H]2CCCO[C@H]21,19.7%
10,CCc1onc(C)c1C1CCCN1C(=O)c1cc(C(F)(F)F)nn1C (stereo not given),5.66% [at 0.16 µM]
11,O=C(Nc1ccc(-c2nc(-c3ccccc3)co2)cc1)Nc1ccccc1Cl,29.7% [at 10 µM]
12,NCCNC(=O)c1nc(-c2ccc(Br)o2)no1,8.96% [at 10 µM]
13,COc1cccc(-c2nc(C)c(-c3ccc(SCc4ccc(C)cc4)nn3)s2)c1,22.3% [at 10 µM]
14,Cc1nc(-c2ccc(F)cc2)sc1-c1ccc(SCc2ccc(F)cc2)nn1,12.7% [at 5 µM]
15,Cc1nc(-c2ccc(F)cc2)sc1-c1ccc(SCc2c(F)cccc2Cl)nn1,12.7% [at 0.68 µM]
16,COc1ccc(-c2nc(C)c(-c3ccc(SCc4c(F)cccc4Cl)nn3)s2)cc1,6.69% [at 0.16 µM]
17,COc1cccc(-c2nc(C)c(-c3ccc(SCc4ccc(Br)cc4)nn3)s2)c1,-17.9%
18,COc1cccc(-c2nc(C)c(-c3ccc(SCc4ccc(C(F)(F)F)cc4)nn3)s2)c1,7.57% [at 0.16 µM]
19,COc1ccc(-c2nc(C)c(-c3ccc(SCc4ccc(C)cc4)nn3)s2)cc1,10.6% [at 2.6 µM]
20,COc1cccc(-c2nc(C)c(-c3ccc(SCc4ccc(Cl)cc4Cl)nn3)s2)c1,-7.13% [at 1.35 µM]
